In general, inhibition refers to the change of the read-out against control, counted positive when it falls.

Out of some 5,600 compounds screened, about 4,500 (80%) were called active. Cut-off read from the data, not from the text of the source: active = inhibition above about 10%; inactive = the rest. The set was probably picked from earlier hits. These entries were drawn from the full list.

Our source for the inhibition values is PubChem BioAssay AID652141 (The Scripps Research Institute Molecular Screening Center, 2013).

This assay can be described thus: GDH-TPI coupling enzyme inhibitors, artefact control for M. tuberculosis FBA inhibitor project, biochemical, fluorescence, high throughput (AID 652141). Conditions: GDH-TPI coupled enzyme counterscreen, at 1 µM, active compounds read high. (In general: The purpose of a counterscreen is to sort out artefacts and off-target activity.)
As to `CCCS(=O)(=O)Nc1c(C(=O)O)[nH]c2ccccc12`, the inhibition was 48.1% (active).
Regarding `O=C(NCCN1CCOCC1)c1ccc2c(c1)N(Cc1ccc(Cl)cc1)CCS2`, the inhibition was 48.2% (active).
The result for `CCCCOc1ccc(-c2nnc(-c3ccco3)o2)cc1` reads 140% (active); that for `Oc1ccc(Br)cc1C=Nc1ccc2[nH]ncc2c1`, 51.6% (active).
On to `CCC(=O)Nc1c(S(=O)(=O)c2ccccc2)c2nc3ccccc3nc2n1Cc1ccccc1`, for which the inhibition was 150% (active).
The value for `COc1ccc(NC(=O)CN(C)C(=O)c2cc(-c3ccc(C)o3)nc3ccccc23)cc1` was 61.4% (active); that for `Nc1nc2n(n1)C(c1ccco1)CC(c1ccc(Cl)c(Cl)c1)N2` (stereo not given) was 199% (active).
Regarding `COc1ccc(-c2ccc(C(=O)NC(C)C)c3occc23)c(C)c1`, the inhibition is 86.3% (active).
The value for `COCCNc1cc(-c2ccccc2)nc2cc(-c3cccc(F)c3)nn12` was 133% (active).
With `Cc1nc(NCCN)c(C#N)c2c1COC(C)(C)C2`, the inhibition was 76.9% (active).
The value for `COc1ccc(C2CC(c3cccs3)=NN2c2ccc(F)cc2)cc1OC` (stereo not given) was 71.1% (active); that for `CCSc1nnc(-c2cc3c(s2)-c2ccccc2CC3)o1` was 53.8% (active).
The result for `O=C(NCc1cccc(Cl)c1)C1=CC=CN2CCS(=O)(=O)N=C12` reads -4.53% (inactive).
`Cc1ccc(S(=O)(=O)N2CCN(C(=O)CSc3cc(C)ccc3C)CC2)c(C)c1`: the inhibition was 108% (active).
The value for `O=C(Nc1cccc2ccccc12)N1CCC2(CC1)OCCO2` was 93.7% (active); that for `CCCc1cc(=O)n2[nH]c(C)c(-c3ccc(Cl)cc3)c2n1` was 108% (active).
For the molecule `CC(C)=NN1C(=O)c2ccccc2NC1(C)C`, the inhibition is 121% (active).
The value for `O=C(Nc1ccc(-c2nnc(-c3ccccc3)o2)cc1)C1CCCO1` (stereo not given) was -0.52% (inactive); that for `Cc1nc2c(-c3ccccc3)c(C)[nH]n2c(=O)c1Cl` was 81.2% (active).
The value for `CC(=O)N1CCN(C(=O)c2cc(-c3ccc(Cl)s3)nc3ccccc23)CC1` was -3.53% (inactive).
Take `CCN(C(=O)Nc1cccc2ccccc12)c1ccccc1`: the inhibition is 118% (active).
The result for `COc1cccc(NC(=O)CN(C)C(=O)/C=C/c2cc(OC)ccc2OC)c1` reads 82.6% (active); that for `COCCCNC(=S)N(CCN(C)C)Cc1cc2cc3c(cc2[nH]c1=O)OCCO3`, 41% (active); that for `COc1ccc2[nH]c3ccc(OC)cc3c2c1`, 198% (active).
The result for `CCOC(=O)N1CCN(C(=O)c2cc3c(ccc4ccccc43)oc2=O)CC1` reads -8.26% (inactive); that for `Cc1ccc(-c2nc3ccccc3[nH]c2=O)cc1`, 61.1% (active); that for `COC(=O)CSc1nc(C)c2ccc(OC)cc2n1`, -4.3% (inactive).
On to `CCN1CCN(C(=O)c2cc3cc4ccc(OC)cc4nc3s2)CC1`, for which the inhibition is 74.1% (active).
Take `CC(C)OCCCNc1ncnc2c1[nH]c1ccc(F)cc12`: the inhibition was 97.1% (active).
The value for `CN(CCNC(=O)c1cc2c(-c3ccccc3F)nn(C)c2s1)C1CCCCC1` was 183% (active); that for `Cc1ccc(Cn2c(C)nc3c(c2=O)c2nc4ccccc4nc2n3Cc2ccco2)cc1` was 48.7% (active); that for `CC1(C(=O)NCc2ccc(F)c(F)c2)Cc2c(-c3ccc4c(c3)OCO4)ccnc2O1` (stereo not given) was 108% (active).
The result for `C=CCn1c(N)c(C(=O)OCC(C)C)c2nc3ccccc3nc21` reads 59.2% (active); that for `CCOC(=O)COc1nc(C)cc(C(F)(F)F)c1C#N`, 36.8% (active).
Consider `COC(=O)c1noc(C)c1-c1ccnn1C(=O)c1ccc(Cl)cc1`, for which the inhibition was 38.9% (active).
Turning to `CC(OC(=O)c1ccccc1NCCO)C(=O)Nc1ccnn1C(C)C` (stereo not given), the inhibition was 83.3% (active).
On to `N#Cc1c(N2CCCCC2)nc(N)c2c(N)nc(SCC(=O)O)cc12`, for which the inhibition was 8.17% (inactive).
The value for `c1cc(-c2ccc3[nH]ccc3c2)n2ccnc2c1` was 62.4% (active); that for `c1ccc2c(NC3C4CC5CC(C4)CC3C5)nc(N3CCOCC3)nc2c1` (stereo not given) was 95.8% (active); that for `CN1CCN(CCCNC(=O)c2ccc(/C=C3\Oc4ccccc4N(Cc4ccc(Cl)cc4)C3=O)cc2)CC1` was -4.56% (inactive).
The value for `CCCNC(=O)c1c(N)n(-c2ccc(S(N)(=O)=O)cc2)c2nc3ccccc3nc12` was 3.87% (inactive).
Turning to `COc1ccc2nc(-c3ccccn3)ccc2c1`, the inhibition was 93.8% (active).
The result for `CCN(C(=O)COC(=O)c1ccc(COc2ccc3c(C)cc(=O)oc3c2)cc1)C1CCS(=O)(=O)C1` (stereo not given) reads -0.6% (inactive).
Take `CN(C(=O)COc1ccccc1)c1nnc(-c2ccncc2)s1`: the inhibition was 513% [above what the read-out allows, likely interference] (active).
Take `Fc1ccc(N2N=C(c3cccs3)CC2c2ccco2)c(F)c1` (stereo not given): the inhibition was -3.03% (inactive).
The value for `Cc1cc(NC(C)C)n2c(nc3ccccc32)c1C#N` was 181% (active).
The value for `CCOC(=O)NN1C(=O)c2ccccc2NC1c1cccc(O)c1` (stereo not given) was 100% (active).
Regarding `Cc1ccc(C2Nc3ccccc3C(=O)N2CCN2CCNC2=O)cc1` (stereo not given), the inhibition is -5.86% (inactive).
The result for `Cc1ccc(-c2nc(C#N)c(NCCCn3ccnc3)o2)cc1` reads 34.1% (active).
The value for `CCc1ccc(-c2cc(C(=O)NCc3ccco3)c3ccccc3n2)s1` was -5.16% (inactive).
Regarding `OC[C@@H]1CN(Cc2cccs2)C[C@H](n2cnc3c(Nc4ccccc4)ncnc32)O1`, the inhibition was 64.2% (active).
The result for `Cc1ccc(-n2c(=O)c(C#N)cc3c(=O)n4ccccc4nc32)cc1C` reads 19.5% (active); that for `CCCCC(NS(=O)(=O)c1ccc(C)cc1)C(=O)Oc1ccc2c3c(c(=O)oc2c1)CCC3` (stereo not given), 68.4% (active).
The value for `COc1ccc(-c2cc(C(=O)Nc3ccccc3O)c3ccccc3n2)cc1` was 114% (active); that for `COCc1cc(=O)oc2cc(NS(=O)(=O)c3ccc(C)cc3)ccc12` was 51.2% (active).
As to `Cc1c(CCC(=O)O)c(=O)oc2cc(OCc3ccc(Br)cc3)ccc12`, the inhibition is 1.56% (inactive).
With `Cn1c(-c2ccco2)nc2cc3ccccc3cc21`, the inhibition was 36.5% (active).
Turning to `CCCn1nc2cc(C(=O)NCc3ccccc3)ccc2c1OCC`, the inhibition is -3.32% (inactive).
The result for `CCCN(C(=O)CSc1nnc(N)s1)c1c(N)n(Cc2ccccc2)c(=O)[nH]c1=O` reads 48% (active); that for `O=C(NCCc1ccccc1)c1ccc2c(c1)N(Cc1ccccc1)CCS2`, 29.2% (active).
Regarding `O=C1OCCN1C(=O)[C@H]1[C@H](c2ccc(F)cc2)C(c2ccccc2)=NN1c1ccc(Br)cc1`, the inhibition was 38.6% (active).
In the case of `CCOC(=O)Cn1c(=O)n(Cc2ccc(OC)cc2)c(=O)c2cccnc21`, the inhibition is 730% [above what the read-out allows, likely interference] (active).
Consider `C[C@H]1CN([C@@H](C)CO)C(=O)c2cc(Br)cnc2O[C@H]1CN(C)S(=O)(=O)c1cccs1`, for which the inhibition is 2.73% (inactive).
On to `CN1C(=O)c2ccc(NC(=O)c3c(F)c(F)c(F)c(F)c3F)cc2C1=O`, for which the inhibition was 651% [above what the read-out allows, likely interference] (active).
The value for `CCOc1c2ccc(C(=O)NCc3ccc(OC(F)(F)F)cc3)cc2nn1C` was 79.5% (active); that for `COc1ccc2oc(=O)c(C(=O)NCc3ccccn3)cc2c1` was -4.05% (inactive); that for `O=C1C(=O)N(c2ccccc2)C(c2ccccc2)C1c1ccccc1` (stereo not given) was 0.69% (inactive).
For `CN(C(=O)c1ccccn1)c1nnc(-c2ccccn2)s1`, the inhibition is 520% [above what the read-out allows, likely interference] (active).
Turning to `COc1ccc(NC(=O)N2CCC(Cc3ccccc3)CC2)cc1`, the inhibition is 23.6% (active).
The result for `COc1cc2nc(N3CCN(C(=O)[C@@H]4CCCO4)CC3)nc(N)c2cc1OC` reads 81.7% (active); that for `Nc1ccccc1-c1nc2ccncc2[nH]1`, 0.69% (inactive); that for `COc1cc(C(F)(F)F)nc2c(Br)c(C(C)(C)C)nn12`, 47.7% (active).
The value for `CN(C(=O)c1cc2c(=O)n3ccccc3nc2s1)C1CCCCC1` was 46.3% (active); that for `COc1ccccc1-c1oc2ccccc2c1C#CCCCCO` was 145% (active).
The value for `COc1ccc(-c2ccc(C(=O)NCCN3CCOCC3)c3occc23)c(C)c1` was 56.7% (active).
For `COc1cccc2[nH]c(C(=O)NCCc3ccccc3)cc12`, the inhibition is 961% [above what the read-out allows, likely interference] (active).
The result for `Cc1c(OC(C)C(=O)N[C@@H](Cc2ccccc2)C(=O)O)ccc2c3c(c(=O)oc12)CCCC3` (stereo not given in full) reads -2.05% (inactive); that for `CCN(CC)CCCNC(=O)c1cc2c(=O)[nH]c3ccc(C)cc3c2s1`, 98.2% (active); that for `CC(C)CN1CCNC(=O)C1CC(=O)N(C)CC1CCOCC1` (stereo not given), 106% (active).
With `CCOC(=O)c1c(-c2ccccc2)oc2ccc(OCC(N)=O)cc12`, the inhibition is 126% (active).
On to `O=C(CN1C(=O)c2cccc3cccc(c23)C1=O)N1CCCCC1`, for which the inhibition is 53.9% (active).
`CN(C)Cc1c(O)ccc2c(=O)c(-c3ccccc3Cl)coc12`: the inhibition is 3.78% (inactive).
The value for `COc1ccc2c(c1OC)C(=O)N(c1ncn[nH]1)C2` was 53% (active); that for `COc1ccc(-n2cc(CNC3CCOCC3)c(-c3cccc(F)c3)n2)cc1` was 15.8% (active).
The result for `CCCCN(CCCC)CC(O)Cn1c2ccccc2c(=O)c2ccccc21` (stereo not given) reads 87.8% (active); that for `CCOC(=O)c1[nH]c2ccc(OC)cc2c1NC(=O)CCN1CCN(Cc2ccccc2)CC1`, -6.9% (inactive); that for `CC1(C(=O)NCc2ccco2)Cc2c(-c3ccc4c(c3)OCO4)ccnc2O1` (stereo not given), -4.87% (inactive).
For `CCCCn1c(-c2cccc(C)c2)nc2cc3[nH]c(=O)c(C(C)C)nc3cc21`, the inhibition was 33.5% (active).
The result for `Cc1cc(C)c2c(n1)sc1c(=O)n(-c3ccccc3)c(=O)[nH]c12` reads 62.5% (active).
The result for `Cc1cc(OCc2cc(C(=O)O)oc2C)c2c3c(c(=O)oc2c1)CCCC3` reads 89.5% (active); that for `Brc1cnc2ccccc2c1N1CCCCC1`, 60.2% (active).
Consider `CCN(CC)c1ccc2cc(C(=O)O)c(=O)oc2c1`, for which the inhibition is 17.4% (active).
The result for `O=C(O)/C=C/c1cn(-c2ccccc2)nc1-c1cccs1` reads 76.6% (active); that for `C=CCn1cc(-c2cccc(C(F)(F)F)c2)cc(C#N)c1=O`, -2.28% (inactive); that for `CC(=O)Nc1ccc(-c2nc3ccccc3o2)cc1`, -2.16% (inactive).
